# Assay results reported in publication PMC5540273 (PLoS ONE, 2017).
# Key:
# Conditions in all cases: concentration: 1 μM, replicates: in singlicate; n = 1
# IKK-alpha = system: T1, IKK-alpha
# T1 construct: gene CHUK
# IKK-beta = system: T2, IKK-beta
# T2 construct: gene IKBKB
# IKK-epsilon = system: T3, IKK-epsilon
# T3 construct: gene IKBKE
# INSRR = system: INSRR
# INSR = system: INSR
# IRAK1 = system: IRAK1
# IRAK3 = system: IRAK3
# IRAK4 = system: IRAK4
# ITK = system: ITK
# [1] = system: JAK1(JH1domain-catalytic)
# 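Also: KINOMEscan kinase panel screen.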
Compound,%Inh (IKK-alpha),%Inh (IKK-beta),%Inh (IKK-epsilon),%Inh (INSRR),%Inh (INSR),%Inh (IRAK1),%Inh (IRAK3),%Inh (IRAK4),%Inh (ITK),%Inh [1]
CN(c1ccc(NC(=O)Nc2cccc(Cl)c2)cc1)c1ccnc(N)n1.Cl [GW830707],0%,0%,8%,3%,0%,0%,31%,0%,0%,0%
COc1ccc(C2=C(Nc3cccc(O)c3)C(=O)NC2=O)cc1 [SB-390766],26%,44%,0%,0%,2%,60%,0%,45%,7%,58%
CC(C)NCC(Cc1ccccc1)NC(=O)c1cc(Br)c(-c2ccnc3[nH]ccc23)s1.Cl.Cl (stereo not drawn) [GSK1383281],0%,23%,30%,0%,0%,15%,2%,12%,3%,35%
Cc1ccc(NC(=O)c2cccc(N3CCCCC3)c2)cc1-c1ccc(C(=O)NCC2CC2)cc1 [GSK1917008],54%,29%,15%,4%,12%,17%,11%,20%,26%,0%
Cc1ccc(-c2ccc3occ(-c4ccc(S(C)=O)cc4)c3c2)nn1 (stereo not drawn),0%,0%,0%,0%,0%,0%,0%,5%,0%,0%
O=C1NC(=O)C(c2ccccc2Cl)=C1Nc1cccc(Cl)c1 [SB-342409],18%,36%,0%,1%,7%,28%,0%,32%,14%,1%
CN(C)CCNS(=O)(=O)c1ccc(-c2ccnc3[nH]ccc23)cc1 [GSK977620],85%,98.8%,2%,0%,0%,55%,45%,17%,54%,12%
CC(C)(C)c1ccc(C(=O)Nc2cn3cc(-n4ccnc4)ccc3n2)cc1,2%,9%,0%,5%,26%,21%,55%,65%,14%,11%
Cl.N#CCc1ccc(Nc2nccc(Nc3ccc(Oc4ccccc4)cc3)n2)cc1 [GW639905],39%,45%,14%,4%,0%,42%,62%,32%,0%,57%
